PubChem BioAssay AID504862 (Sanford-Burnham Center for Chemical Genomics, 2011)
The list shows a part of the results. Activity calls are given as the source filed them.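 How the source made its calls: active means average inhibition reaching 50% or more with the compound at 20 µM; inactive means the rest.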

tested on: diaphorase (Clostridium kluyveri); assay: C. kluyveri diaphorase inhibition, resazurin coupling – biochemical, fluorescence intensity, 10 µM NADPH, counter-screen for P. falciparum G6PD inhibitor project, confirmation (AID 504862); conditions: diaphorase-coupled resazurin reduction, NADPH 10 uM, at 20 µM, hits give high values;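 further: resorufin red fluorescence formed as diaphorase reduces resazurin using NADPH; 0% = DMSO with enzyme and 100% = DMSO without enzyme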

Row | Structure (SMILES) | inhibition
1 | O=C(Nc1nnc(S(=O)(=O)N2CCOCC2)s1)c1cccc(Br)c1 | 56.5% (active)
2 | OCCN1CCN(C(=S)c2ccc(-c3ccccc3)cc2)CC1 | -9.62% (inactive)
3 | CCOc1ccccc1/C=N/NC(=O)CNC(=O)COc1ccccc1 | 96.9% (active)
4 | O=C(NC1=CC(=O)c2ccccc2C1=O)c1ccccc1 | 48.7% (inactive)
5 | COc1ccc(CCn2c(NN=C3CCCC3)nc3c2c(=O)[nH]c(=O)n3C)cc1 | 7.63% (inactive)
6 | O=c1[nH]c2ccccc2n2c(-c3ccccc3)nnc12 | 37.2% (inactive)
7 | COc1c(O)ccc2c1CN1CCc3cc4c(cc3C1C2)OCO4 (stereo unspecified) | 12.4% (inactive)
8 | COc1cccc(C(=O)Nc2nnc(S(=O)(=O)N(C)c3ccccc3)s2)c1 | 89.1% (active)
9 | COc1ccc(CC(=O)NCC(=O)N/N=C/c2cc(Br)ccc2OC)cc1 | 87.8% (active)
10 | CCN(CC)c1ccc2oc(=O)c(C)nc2c1 | 87.7% (active)
11 | Cc1ccnc(-n2sc3ccccc3c2=O)n1 | -36% (inactive)
12 | COc1cccc(C(=O)Nc2nnc(S(=O)(=O)N3CCCCC3)s2)c1 | 72.7% (active)
13 | O=C1/C(=C\c2ccc([N+](=O)[O-])cc2)CS(=O)(=O)C/C1=C/c1ccc([N+](=O)[O-])cc1 | -19.8% (inactive)
14 | Cn1c(-c2sccc2OCc2cccc(C(F)(F)F)c2)n[nH]c1=S | 4.08% (inactive)
15 | COc1cccc(C(=O)Nc2nnc(S(=O)(=O)N3CCOCC3)s2)c1 | 69.5% (active)
16 | CC(C)(C)NC(=O)COc1ccc(CNc2ccc3[nH]c(=O)[nH]c3c2)cc1 | 27.4% (inactive)
